Measurements as given in the supplement of paper PMC6555819.

Tests used:
Test in all cases: PBM binding z-score (relative to random genomic background probes); higher = stronger binding; sequences stand for … in GC…GCGATTGACAGCGTAGAATGAAGG
[1] = tested on: FXR:RXRa (NR concentration 270 nM, RXRa partner concentration 90 nM)
Outline: (§1)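 Regression normalization was applied to scanned fluorescence from custom Agilent 4×180K protein-binding microarrays. Before scanning, arrays were incubated 1 h with ligand-free nuclear receptor dimers, and binding was detected with antibodies against each partner (one per run). Binding z-scores use the random background probes as reference.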

[2] = tested on: LXRa:RXRa (NR concentration 270 nM, RXRa partner concentration 90 nM)
Outline: as §1

[3] = tested on: LXRa homodimer (NR concentration 270 nM)
Outline: as §1

[4] = tested on: LXRb:RXRa (NR concentration 270 nM, RXRa partner concentration 90 nM)
Outline: as §1

[5] = tested on: PPARa:RXRa (NR concentration 270 nM, RXRa partner concentration 90 nM)
Outline: as §1

[6] = tested on: PPARg:RXRa (NR concentration 180 nM, RXRa partner concentration 90 nM)
Outline: as §1

[7] = tested on: PPARg:RXRa 270nM:90nM, anti-RXR (NR concentration 270 nM, RXRa partner concentration 90 nM)
Outline: as §1

[8] = tested on: PPARg:RXRa 30nM:10nM, anti-RXR (NR concentration 30 nM, RXRa partner concentration 10 nM)
Outline: as §1

[9] = tested on: PPARg:RXRa 90nM:30nM, anti-RXR (NR concentration 90 nM, RXRa partner concentration 30 nM)
Outline: as §1

[10] = tested on: LXRb homodimer (NR concentration 270 nM)
Outline: as §1

Sequence | PBM binding z-score [1] | PBM binding z-score [2] | PBM binding z-score [3] | PBM binding z-score [4] | PBM binding z-score [5] | PBM binding z-score [6] | PBM binding z-score [7] | PBM binding z-score [8] | PBM binding z-score [9] | PBM binding z-score [10]
TCGATTAGGTTACGGGGGCATTCAGGGATGAAGA | 3.28 | 3.73 | 1.5 | 5.59 | 4.45 | 5.21 | 5.33 | 4.89 | 5.46 | 
AGTCAAATTTCACTAGGTAACGTAAGATTCAGCT | -0.177 | -0.14 | -0.0488 | 0.0425 |  | 0.5 | 0.334 | 0.197 | -0.0408 | 0.175
TCGAGTAGGTTACGGTGGCATTCAGGGATGAAGA | 0.0909 | 0.257 | -0.578 | 0.0794 | 1.81 | 1.73 | 2.29 | 1.44 | 1.9 | 
CCGTGTAGGTTACGAGGGGGCATTCAGTGCGAAT | 2.88 | 7.45 | 2.37 | 6.73 | 3.56 | 2.16 | 3.34 | 1.52 | 2.52 | 
CAATCTAGGTCAAAGGTCAAAGTCGAGCCAACCA | 8.46 | 7.47 | 6.51 | 7.41 |  | 14 | 11.2 | 12.9 | 13.1 | 3.28
CTATGTTGGTTAAGGGGGTCATTCAGTTTGAAAG | 4.6 | 4.68 | 3.82 | 6.28 | 5.26 | 4.14 | 5.2 | 2.97 | 4.57 | 
ATATGTAGGTGAAGGGTCATTCAGGTTGGTTCGC | 4.21 | 4.29 | 1.74 | 3.78 |  |  | 11.2 | 11.3 | 12.7 | 1.03
CCTGCTAGTTCAATGGTCAGCTAAAGCAGCTCGC | -0.115 | 0.171 | -0.297 | 0.044 |  | -0.523 | 0.0511 | -0.764 | -0.0476 | -0.17
TCGAGTAGGTTACGGGGGCATTCAGGGATGAAGA | 2.79 | 2.81 | 0.777 | 5.02 | 4.38 | 5.95 | 5.71 | 3.3 | 5.07 | 
CCGAGTAGGTTACGAGGGAGCATTCAGTGCGAAT | -0.0908 | 3.55 | -0.145 | 1.05 | 1.52 | 1.15 | 1.55 | 0.0513 | 0.563 | 
AGAATGAGGTTAAGATTAGGGAAACAGAATACAT | 2.33 | 1.73 | 0.0443 | 1.78 |  | 2.52 | 2.36 | 0.986 | 1.91 | -0.185
TCTTGTAGGTCAAAGGTTAAGAAAGCCGAAGCCT | 7.08 | 6.11 | 2.09 | 5.26 |  |  | 10.7 | 11.9 | 12.2 | 1.73
TCGAGTAGGTTACGGGGGCATTGAGGGATGAAGA | 2.37 | 2.69 | 0.404 | 4.67 | 4.31 | 6.35 | 5.59 | 3.59 | 5.05 | 
TCGAGTAGGTTACGGGGGCAATCAGGGATGAAGA | 1.97 | 2.28 | 0.238 | 4.49 | 4.14 | 6.62 | 5.6 | 3.37 | 4.85 | 
CCGAGTGGGTTACGAGGGGGCATTCAGTGCGAAT | 2.73 | 6.93 | 0.977 | 5.8 | 3.08 | 1.75 | 2.54 | 0.567 | 1.74 | 
CCGAGTAGGTTACGAGTGGGCATTCAGTGCGAAT | 0.0253 | 3.62 | -0.367 | 0.771 | 1.09 | 0.765 | 1.33 | -0.376 | 0.662 | 
CCAAGTAGGTTACGAGGGGGCATTCAGTGCGAAT | 3.42 | 7.37 | 1.65 | 6.39 | 4.05 | 4.83 | 4.89 | 2.33 | 3.81 | 
CGGAGTAGGTTACGAGGGGGCATTCAGTGCGAAT | 3.18 | 7.21 | 1.72 | 6.48 | 4.04 | 4.95 | 5.18 | 2.85 | 4.32 | 
CCGAGTAGGTTACGAGGGGGCATCCAGTGCGAAT | 1.87 | 6.84 | 1.45 | 5.77 | 3.24 | 2.67 | 3.34 | 0.797 | 2.31 | 
TCGCGTAGGTTACGGGGGCATTCAGGGATGAAGA | 2.62 | 3.1 | 0.819 | 5.1 | 4.31 | 4.62 | 4.92 | 3.28 | 3.93 | 
CCGAGTAGGTTACGAGGGGGAATTCAGTGCGAAT | 0.932 | 1.98 | 0.178 | 3.04 | 2.28 | 1.76 | 2.55 | 0.623 | 1.37 | 
CTATGTAGGTTAAGGGGATCATTCAGTTTGAAAG | 0.585 | 0.973 | 0.126 | 2 | 3.77 | 5.97 | 5.5 | 3.3 | 4.86 | 
CTATGTAGGTTAAGGGGGTGATTCAGTTTGAAAG | 1.52 | 1.98 | 0.79 | 3.83 | 4.69 | 7.43 | 6.74 | 4.44 | 6.29 | 
CCGAGTAGGTTGCGAGGGGGCATTCAGTGCGAAT | 1.26 | 2.94 | 0.489 | 4.71 | 2.73 | 0.173 | 1.85 | 0.127 | 1.53 | 
TCGAGTAGGTTACGGGGGCATTCATGGATGAAGA | 2.37 | 2.82 | 0.637 | 4.75 | 4.29 | 6.11 | 5.78 | 3.34 | 4.94 | 
CTATGCAGGTTAAGGGGGTCATTCAGTTTGAAAG | 5.02 | 5.01 | 3 | 6.31 | 5.63 | 5.77 | 6.3 | 3.13 | 5.29 | 

Sequence | PBM binding z-score [1] | PBM binding z-score [2] | PBM binding z-score [3] | PBM binding z-score [4] | PBM binding z-score [5] | PBM binding z-score [6] | PBM binding z-score [7] | PBM binding z-score [8] | PBM binding z-score [9] | PBM binding z-score [10]
CTATGTAGGTTAAGGGGGTAATTCAGTTTGAAAG | 1.45 | 2.81 | 0.813 | 4.23 | 4.84 | 7.58 | 6.9 | 5.33 | 6.78 | 
CCGAGTAGGTTACGAGGGGCCATTCAGTGCGAAT | 1.12 | 5.25 | -0.218 | 3.07 | 1.76 | 1.4 | 1.54 | 0.0553 | 0.829 | 
CTATGTAGGTTAAGGGGGTCAATCAGTTTGAAAG | 4.51 | 4.86 | 1.5 | 5.67 | 5.86 | 8.09 | 7.41 | 5.18 | 7.66 | 
CTATGTAGGTTAAGGGGGTCATTCGGTTTGAAAG | 5.21 | 4.84 | 2.94 | 6.16 | 6.15 | 8.47 | 7.83 | 6.21 | 7.86 | 
CCGAGTAGGTTAGGAGGGGGCATTCAGTGCGAAT | 2.47 | 4.27 | 1.19 | 5.24 | 2.86 | 1.74 | 2.65 | 1.44 | 2.24 | 
CCGAGTAGGTTACGAGAGGGCATTCAGTGCGAAT | 1.04 | 7.41 | 2.68 | 5.96 | 2.19 | 1.48 | 1.64 | -0.24 | 0.958 | 
TCGAGTAGGTGACGGGGGCATTCAGGGATGAAGA | 2.66 | 2.37 | 0.394 | 4.6 | 3.82 | 5.16 | 5.26 | 3.32 | 4.67 | 
TCGAGTAGTTTACGGGGGCATTCAGGGATGAAGA | 1.17 | 2.22 | 0.776 | 4.38 | 2.69 | 1.11 | 2.83 | 2.71 | 2.91 | 
CTATGTAGGTTAAGGGCGTCATTCAGTTTGAAAG | 0.15 | 0.294 | -0.263 | 0.367 | 3.53 | 5.29 | 5.64 | 3.36 | 5.17 | 
CTATGTAGGTTAAGGGGGTCCTTCAGTTTGAAAG | 1.09 | 1.76 | 0.414 | 3.75 | 4.29 | 6.59 | 6.57 | 4.47 | 6.41 | 
TCGAGTAGGTTACGGGGACATTCAGGGATGAAGA | 0.831 | 0.995 | -0.0512 | 0.999 | 2.4 | 3.19 | 3.06 | 1.81 | 2.27 | 
TCGACTAGGTTACGGGGGCATTCAGGGATGAAGA | 2.94 | 2.96 | 1.01 | 5.58 | 4.29 | 6.51 | 5.97 | 4.68 | 5.76 | 
CCGAGTAGGTTACGAGGGGGCATTCGGTGCGAAT | 1.7 | 7.08 | 1.42 | 6.21 | 3.53 | 2.41 | 3.16 | 0.729 | 2.56 | 
CCGAGTAGGTTACGAGGGGGCAATCAGTGCGAAT | 2.55 | 6.66 | 0.917 | 6.01 | 3.34 | 2.49 | 3.24 | 0.613 | 2.21 | 
CTATGTAGGCTAAGGGGGTCATTCAGTTTGAAAG | 3.71 | 3.81 | 0.999 | 5.74 | 5.31 | 5.77 | 6.41 | 3.65 | 6.14 | 
CCGAGTAGGTTACGAGGGGGCATTCAATGCGAAT | 2.32 | 7.34 | 1.1 | 6.15 | 3.62 | 2.64 | 3.7 | 1.21 | 2.45 | 
CTATGTAGGTTAAGGGGGTCATTCTGTTTGAAAG | 4.82 | 4.99 | 2.88 | 6.33 | 5.95 | 8.35 | 7.68 | 6 | 7.63 | 
TAGAGTAGGTTACGGGGGCATTCAGGGATGAAGA | 2.76 | 3.19 | 1.55 | 5.06 | 4.61 | 7.4 | 6.43 | 4.51 | 5.78 | 
TCGAGTAGGTTACGGGGGTATTCAGGGATGAAGA | 1.78 | 2.4 | 0.457 | 4.07 | 3.45 | 4.49 | 4.53 | 2.64 | 3.61 | 
CCGAGTAGGTTACGGGGGGGCATTCAGTGCGAAT | 4.53 | 6.83 | 3.13 | 7.21 | 3.74 | 4.54 | 4.46 | 2.55 | 3.84 | 
TCGAGTAGGTTACGGGGGCATTTAGGGATGAAGA | 3.13 | 3 | 0.674 | 5.04 | 4.52 | 6.04 | 5.65 | 2.96 | 4.66 | 
TCGAGTAGGGTACGGGGGCATTCAGGGATGAAGA | 2.34 | 2.37 | 0.643 | 4.6 | 3.09 | 4.1 | 4.09 | 3.19 | 3.84 | 
CCGAGTAGGTTACGCGGGGGCATTCAGTGCGAAT | 3.18 | 6.77 | 1.34 | 6.01 | 3.32 | 2.36 | 3.3 | 1.11 | 2.24 | 
CCGAGTAGGTTACGAGCGGGCATTCAGTGCGAAT | 0.242 | 7.14 | 0.879 | 4.08 | 0.9 | 0.617 | 0.819 | -0.546 | 0.27 | 
CCGAGTAGCTTACGAGGGGGCATTCAGTGCGAAT | 0.729 | 1.73 | 0.701 | 3.62 | 1.77 | -0.443 | 0.5 | -0.877 | -0.359 | 
CGATGTAGGTTAAGGGGGTCATTCAGTTTGAAAG | 5.57 | 4.7 | 3.53 | 6.23 | 5.85 | 8.23 | 7.56 | 6.22 | 7.61 | 
